Measured values as given in PubChem BioAssay AID1159580 (chemical genetic matrix, 2015).
The whole screen tested about 5,500 compounds, of which about 2,000 (36%) were called active. Not shown: some 18% with an inconclusive outcome. Rule as the data show it: active = normalized growth mostly below about 0.91 (no sharp cut-off); inconclusive = no clear call, values can overlap the other calls; inactive = mostly above about 0.92. Some of the results follow.

Test: chemical genetic growth profiling, strain panel (AID 1159580);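 also: tested at 20 µM; growth read once vehicle control cultures reached saturation at 30 °C; 1 = growth at the plate median or of vehicle wells; lower values mean less growth of the strain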
Conditions: S. cerevisiae deletion strains, growth OD
[1] = locus YJR075W, strain HOC1, active compounds read low
[2] = locus YMR263W, strain SAP30, active compounds read low
[3] = locus YNL153C, strain GIM3, active compounds read low
[4] = locus YPL055C, strain LGE1, active compounds read low
[5] = locus YDL101C, strain DUN1, active compounds read low
[6] = locus YHR030C, strain SLT2, active compounds read low

Measured: normalized growth

O=C1c2ccccc2-c2n[nH]c3cccc1c23
active: locus YAL040C, strain CLN3, active compounds read low 0.674 | [1] 0.827 | [3] 0.345 | locus YNL175C, strain NOP13, active compounds read low 0.621 | locus YNL197C, strain WHI3, active compounds read low 0.826 | locus YNL224C, strain SQS1, active compounds read low 0.654 | locus YOR083W, strain WHI5 (second series), active compounds read low 0.504 | [4] 0.727
inactive: locus YDR363W, strain ESC2, active compounds read low 0.906 | locus YER002W, strain NOP16, active compounds read low 0.982 | [2] 0.981

N/C(=N/OC(=O)c1ccccc1)c1ccc(-c2csnn2)cc1
inactive: locus YAL013W, strain DEP1, active compounds read low 0.998 | locus YBR229C, strain ROT2, active compounds read low 0.988 | [5] 0.984 | locus YDL134C, strain PPH21, active compounds read low 1.01 | locus YDR150W, strain NUM1, active compounds read low 0.965 | locus YEL061C, strain CIN8, active compounds read low 0.991 | locus YGR078C, strain PAC10, active compounds read low 1 | [6] 1.08 | locus YHR087W, strain rtc3, active compounds read low 0.993 | locus YJL187C, strain SWE1, active compounds read low 1.02 | locus YJR043C, strain POL32, active compounds read low 1.01 | [1] 1.02 | locus YLR039C, strain RIC1, active compounds read low 1.03 | locus YLR058C, strain SHM2 (second series), active compounds read low 1 | locus YLR085C, strain ARP6, active compounds read low 1.01 | locus YLR262C, strain YPT6, active compounds read low 1.01 | locus YML094W, strain GIM5, active compounds read low 0.993 | locus YMR219W, strain ESC1, active compounds read low 1 | [2] 1.03 | [3] 1 | locus YNL298W, strain CLA4 (second series), active compounds read low 1.01 | locus YNL322C, strain KRE1, active compounds read low 1.01 | locus YNR030W, strain Alg12, active compounds read low 1 | locus YOL006C, strain TOP1, active compounds read low 1.07 | [4] 0.905 | locus YPL241C, strain CIN2, active compounds read low 1 | locus YPR135W, strain CTF4, active compounds read low 1.04

O=S(=O)(Oc1ccc(-c2csnn2)cc1)c1ccccc1Cl
active: locus YLR113W, strain HOG1, active compounds read low 0.854
inactive: locus YAR019C, strain CDC15, active compounds read low 0.965 | locus YBL105C, strain PKC1, active compounds read low 0.98 | locus YBR135W, strain CKS1, active compounds read low 0.966 | locus YBR136W, strain MEC1, active compounds read low 0.963 | locus YBR160W, strain CDC28, active compounds read low 0.971 | locus YDL017W, strain CDC7, active compounds read low 0.974 | locus YDL028C, strain MPS1, active compounds read low 0.968 | [5] 0.956 | locus YDL108W, strain KIN28, active compounds read low 0.967 | locus YDL132W, strain cdc53, active compounds read low 0.971 | locus YDL214C, strain PRR2, active compounds read low 0.939 | locus YDR052C, strain DBF4, active compounds read low 0.978 | locus YDR054C, strain cdc34, active compounds read low 0.979 | locus YDR226W, strain ADK1, active compounds read low 0.969 | locus YDR477W, strain SNF1, active compounds read low 0.94 | locus YER123W, strain YCK3, active compounds read low 0.915 | locus YER133W, strain GLC7, active compounds read low 0.939 | locus YFL009W, strain cdc4, active compounds read low 0.973 | locus YFL029C, strain CAK1, active compounds read low 0.963 | locus YFR003C, strain YPI1, active compounds read low 0.972 | locus YFR019W, strain FAB1, active compounds read low 0.913 | locus YFR028C, strain CDC14, active compounds read low 0.957 | locus YGR040W, strain KSS1, active compounds read low 0.934 | locus YGR052W, strain FMP48, active compounds read low 0.969 | locus YGR092W, strain DBF2, active compounds read low 0.935 | [6] 0.907 | locus YHR079C, strain IRE1, active compounds read low 0.929 | locus YHR082C, strain KSP1, active compounds read low 0.948 | locus YHR205W, strain SCH9, active compounds read low 0.946 | locus YIL147C, strain SLN1, active compounds read low 0.968 | locus YJL095W, strain BCK1, active compounds read low 0.936 | locus YJL128C, strain PBS2, active compounds read low 0.938 | locus YJL157C, strain FAR1, active compounds read low 0.947 | locus YJR016C, strain ILV3, active compounds read low 0.978 | locus YJR066W, strain TOR1 (second series), active compounds read low 0.909 | locus YJR066W, strain TOR1, active compounds read low 0.921 | locus YKL048C, strain ELM1, active compounds read low 0.988 | locus YKL067W, strain YNK1, active compounds read low 0.933 | locus YKL101W, strain HSL1, active compounds read low 0.951 | locus YKL193C, strain SDS22, active compounds read low 0.967 | locus YKL203C, strain TOR2, active compounds read low 0.989 | locus YLR133W, strain CKI1, active compounds read low 0.947 | locus YLR403W, strain SFP1, active compounds read low 0.927 | locus YML070W, strain DAK1, active compounds read low 0.922 | locus YMR001C, strain CDC5, active compounds read low 0.968 | locus YMR205C, strain PFK2 (second series), active compounds read low 0.941 | locus YMR277W, strain FCP1, active compounds read low 0.965 | locus YNL006W, strain LST8, active compounds read low 0.981 | locus YNL020C, strain ARK1, active compounds read low 0.973 | locus YNL161W, strain CBK1, active compounds read low 0.969 | locus YNL183C, strain NPR1, active compounds read low 0.896 | locus YNL207W, strain RIO2, active compounds read low 0.971 | locus YNL222W, strain SSU72, active compounds read low 0.975 | locus YNL307C, strain MCK1 (second series), active compounds read low 0.96 | locus YOL078W, strain AVO1, active compounds read low 0.974 | locus YOL136C, strain PFK27, active compounds read low 0.916 | locus YOR061W, strain CKA2, active compounds read low 0.923 | locus YOR119C, strain RIO1, active compounds read low 0.964 | locus YOR231W, strain MKK1, active compounds read low 0.906 | locus YOR329C, strain SCD5, active compounds read low 0.966 | locus YPL031C, strain PHO85, active compounds read low 0.946 | locus YPL153C, strain RAD53, active compounds read low 0.956 | locus YPL204W, strain HRR25, active compounds read low 0.931 | locus YPL209C, strain IPL1, active compounds read low 0.975 | locus YPL256C, strain CLN2, active compounds read low 0.881 | locus YPR025C, strain CCL1, active compounds read low 0.968 | locus YPR106W, strain ISR1, active compounds read low 0.961 | locus YPR111W, strain DBF20, active compounds read low 0.964 | strain NNK1, active compounds read low 0.96 | strain TSCII, active compounds read low 0.995
